# Data: PubChem BioAssay (EPA / NIEHS)
# Inconclusive results are not listed. Activity calls are given as the source filed them. How the source made its calls: active means hit-call score of the fitted dose curve at least 0.9, where 1 is the maximum; inconclusive means response in the unintended direction; inactive means score below 0.9.
# Read-out: Cytochrome P450 3A4 (Homo sapiens) (UniProt P08684)
# Test: CLD_CYP3A4_24hr: CellzDirect (CLD) Gene Expression Assay for xenobiotic metabolism (CYP3A4) at 24 hours (AID 2283689)
# Procedure: CLD_24hr is a cell-based, multiplexed-readout assay that uses hepatocyte, a human liver primary cell, with measurements taken at 24 hours after chemical dosing in a 96-well plate.CLD_CYP3A4_24hr is one of 16 assay component(s) measured or calculated from the CLD_24hr assay. It is designed to make measurements of mRNA induction, a form of inducible reporter, as detected with chemiluminescence signals by Quantitative Nuclease Protection Assay (qNPA) technology.Data from the assay component CLD_CYP3A4_24hr was analyzed at the endpoint, CLD_CYP3A4_24hr, in the positive analysis fitting direction relative to DMSO as the negative control and baseline of activity. Using a type of inducible reporter, gain-of-signal activity can be used to understand changes in the reporter gene as they relate to the gene CYP3A4. Furthermore, this assay endpoint can be referred to as a primary readout. To generalize the intended target to other relatable targets, this assay endpoint is annotated to the cyp intended target family, where subfamily is xenobiotic metabolism.
# Human hepatocyte cultures were treated daily for two consecutive days with fresh dosing solutions containing appropriate concentrations of the 320 ToxCast chemicals (chemical identities were blinded to CellzDirect and other ToxCast collaborators), vehicle control (0.2% DMSO), and positive control inducers as summarized in Table 1. Due to the large number of treatment groups and chemicals examined, the ToxCast chemicals were divided into two groups (spanning two independent cultures of hepatocytes from separate donor preparations (Hu778: ToxCast plates 1 and 2; Hu776: ToxCast plates 3 and 4). Each preparation of human hepatocyte cultures was treated with respective vehicle control, medium only control, set of six positive controls/reference chemicals for the five hepatic receptor pathways, and a subset of eight of the ToxCast chemicals (indoxacarb, pyrithiobac-sodium, norflurazon, cyhalofop-butyl, methomyl, thiram, acetochlor, and propiconazole). These replicate data, coupled with internal replicates designed within the blinded ToxCast chemical library, provided additional data to evaluate interindividual differences between hepatocyte preparations and their potential impact on chemical profiles.Cell morphology and integrity were evaluated using phase-contrast microscopy as an indicator of hepatocyte cell health (Tyson & Green, 1987). Cultures for each treatment group (i.e., media, vehicle [0.2% DMSO], positive control inducers [multiple concentrations], and the ToxCast chemicals [multiple concentrations]) were observed and cell morphology was assessed relative to vehicle control cultures at each harvest time point (0, 6, 24, or 48 h). […] Images were evaluated at the conclusion of the study to assess changes in cell integrity and account for the effects of chemical exposure on uncharacteristic changes in concentration-dependent gene expression profiles. The results from these determinations of apparent cytotoxicity were annotated (yes/no) alongside the corresponding qNPA data for reference.At the conclusion of each treatment period, hepatocyte cultures (96-well) were washed with 1 volume of HBSS, lysed by addition of 25 ul ArrayPlate lysis buffer (HTG, Tucson, AZ), and 70 ul/well of Denaturation Oil, denatured by incubation at 95C for 10 min, and frozen at approximately -70C until analysis by nuclease protection assay (qNPA) (Roberts et al., 2007). For qNPA analysis, cell lysates were thawed at 50C for approximately 30 min, qNPA probes were added, and samples were incubated at 95C for 10 min to begin the detection process by denaturing the target RNA, dissociating the duplexes and secondary structure hybridization. At the conclusion of the hybridization period, S1 nuclease reagent was added to each sample to digest all nonprotected nucleotides at 50C for 60-90 min. […]
# Cytochrome P450 3A4 (Homo sapiens), sequence (P08684 whole entry, looked up): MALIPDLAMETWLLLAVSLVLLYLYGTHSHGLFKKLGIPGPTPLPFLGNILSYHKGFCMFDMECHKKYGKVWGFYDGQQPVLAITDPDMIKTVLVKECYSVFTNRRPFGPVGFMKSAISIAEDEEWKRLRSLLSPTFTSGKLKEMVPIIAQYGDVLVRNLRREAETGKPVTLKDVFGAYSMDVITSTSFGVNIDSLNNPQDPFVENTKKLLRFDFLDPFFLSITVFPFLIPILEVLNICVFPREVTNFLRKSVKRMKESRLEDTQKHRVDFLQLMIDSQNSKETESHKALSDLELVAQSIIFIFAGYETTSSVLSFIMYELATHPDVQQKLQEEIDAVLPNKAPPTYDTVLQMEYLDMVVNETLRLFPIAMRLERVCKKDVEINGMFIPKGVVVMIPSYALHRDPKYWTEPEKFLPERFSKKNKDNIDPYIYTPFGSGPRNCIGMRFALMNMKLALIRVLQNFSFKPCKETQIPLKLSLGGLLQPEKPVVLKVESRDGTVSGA
Structure (SMILES),outcome,AC50
Oc1ccc(Cl)cc1Cc1ccccc1,inactive,
O=C(O)C(F)(F)C(F)(F)C(F)(F)C(F)(F)C(F)(F)C(F)(F)C(F)(F)F,,20 µM (active)
COP(=S)(OC)Oc1ccc([N+](=O)[O-])cc1,inactive,
OCCOc1ccccc1,inactive,
O=[N+]([O-])c1c(Cl)c(Cl)c(Cl)c(Cl)c1Cl,inactive,
CNC(=O)Oc1ccccc1OC(C)C,,5.41 µM (active)
CCCN(CCOc1c(Cl)cc(Cl)cc1Cl)C(=O)n1ccnc1,,0.57 µM (active)
CCC(C)(C)C(=O)OC1=C(c2ccc(Cl)cc2Cl)C(=O)OC12CCCCC2,,0.0493 µM (active)
O=C(NC(=O)c1c(F)cccc1F)Nc1ccc(OC(F)(F)C(F)OC(F)(F)F)c(Cl)c1 (stereo not drawn),inactive,
Cc1cc(C)nc(NC(=O)NS(=O)(=O)c2ccccc2C(=O)OC2COC2)n1,,20 µM (active)
CCOC1Oc2ccc(OS(C)(=O)=O)cc2C1(C)C (stereo not drawn),,20 µM (active)
CC(C)OC(=O)Nc1cccc(Cl)c1,,16 µM (active)
CCC(C)(NC(=O)c1cc(Cl)c(C)c(Cl)c1)C(=O)CCl (stereo not drawn),,4.49 µM (active)
Cc1[nH]c(=O)n(C(C)(C)C)c(=O)c1Cl,inactive,
COP(=S)(OC)Oc1ccc(SC)c(C)c1,inactive,
O=S1OCC2C(CO1)C1(Cl)C(Cl)=C(Cl)C2(Cl)C1(Cl)Cl (stereo not drawn),,20 µM (active)
COC(=O)c1ccccc1CS(=O)(=O)NC(=O)Nc1nc(OC)cc(OC)n1,inactive,
COC(=O)c1ccccc1S(=O)(=O)NC(=O)Nc1nc(C)nc(OC)n1,inactive,
CCc1ccc(C(=O)NN(C(=O)c2cc(C)cc(C)c2)C(C)(C)C)cc1,,3.67 µM (active)

Structure (SMILES),outcome,AC50
C[C@H]1[C@H](c2ccc(Cl)cc2)SC(=O)N1C(=O)NC1CCCCC1,,3.56 µM (active)
COC(=O)c1ccccc1S(=O)(=O)NC(=O)N(C)c1nc(C)nc(OC)n1,inactive,
CC1(c2ccc(Oc3ccccc3)cc2)OC(=O)N(Nc2ccccc2)C1=O (stereo not drawn),inactive,
O=[N+]([O-])/N=C1\NCCN1Cc1ccc(Cl)nc1,inactive,
O=C(O)CCCOc1ccc(Cl)cc1Cl,inactive,
CCOc1nc(NC)nc(NC(=O)NS(=O)(=O)c2ccccc2C(=O)OC)n1,inactive,
CCCN(CCC)c1c([N+](=O)[O-])cc(C(F)(F)F)cc1[N+](=O)[O-],,5.68 µM (active)
CC(C)(C)C(O)/C(=C\c1ccc(Cl)cc1Cl)n1cncn1 (stereo not drawn),,0.98 µM (active)
O=S(=O)(O)C(F)(F)C(F)(F)C(F)(F)C(F)(F)C(F)(F)C(F)(F)C(F)(F)C(F)(F)F,inactive,
CCOCN(C(=O)CCl)c1c(C)cccc1CC,,3 µM (active)
CNC(=O)/C=C(\C)OP(=O)(OC)OC,inactive,
CC(C)N(C(=O)COc1nnc(C(F)(F)F)s1)c1ccc(F)cc1,inactive,
CCC(C)Nc1c([N+](=O)[O-])cc(C(C)(C)C)cc1[N+](=O)[O-] (stereo not drawn),,3.84 µM (active)
CCN(CC)C(=O)SCc1ccc(Cl)cc1,,20 µM (active)
CNC(=O)Oc1cccc(N=CN(C)C)c1,inactive,
CCS(=O)(=O)c1cccnc1S(=O)(=O)NC(=O)Nc1nc(OC)cc(OC)n1,,20 µM (active)
Clc1ccccc1-c1nnc(-c2ccccc2Cl)nn1,,3.97 µM (active)
CC1(C)C(C=C(Cl)Cl)C1C(=O)OC(C#N)c1ccc(F)c(Oc2ccccc2)c1 (stereo not drawn),inactive,
N#Cc1c(Cl)c(Cl)c(Cl)c(C#N)c1Cl,inactive,
